# Results filed as inconclusive are left out. Where a call stands in place of a potency, no number is given. Activity calls are given as the source filed them. Unless noted, calls follow the shape of the dose curve; as a rule, active = well fitted curve in the direction sought with a large enough effect in the repeat runs; inconclusive = weak or mixed curves; inactive = no such curve, though single readings can be large; an effect the other way counts as inactive or inconclusive.
# What was measured:
# [1] = qHTS assay to identify aromatase inhibitors - cell viability counter screen (AID 743084);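 also: cells stimulated with testosterone during compound exposure; nearly all actives have a fitted effect of over 55% in size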; also: potency is read from the fitted curve at half-maximal effect
# [2] = target: Aryl hydrocarbon receptor (Homo sapiens) (UniProt P35869); test: qHTS assay to identify small molecule that activate the aryl hydrocarbon receptor (AhR) signaling pathway (AID 743085);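 also: HG2L7.5c1 human HepG2 liver cells with stably integrated DRE-driven firefly reporter; series mostly up to about 70 µM; nearly all actives have a fitted effect of over 15% in size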
# Sequence of Aryl hydrocarbon receptor (Homo sapiens) (P35869 whole entry, looked up): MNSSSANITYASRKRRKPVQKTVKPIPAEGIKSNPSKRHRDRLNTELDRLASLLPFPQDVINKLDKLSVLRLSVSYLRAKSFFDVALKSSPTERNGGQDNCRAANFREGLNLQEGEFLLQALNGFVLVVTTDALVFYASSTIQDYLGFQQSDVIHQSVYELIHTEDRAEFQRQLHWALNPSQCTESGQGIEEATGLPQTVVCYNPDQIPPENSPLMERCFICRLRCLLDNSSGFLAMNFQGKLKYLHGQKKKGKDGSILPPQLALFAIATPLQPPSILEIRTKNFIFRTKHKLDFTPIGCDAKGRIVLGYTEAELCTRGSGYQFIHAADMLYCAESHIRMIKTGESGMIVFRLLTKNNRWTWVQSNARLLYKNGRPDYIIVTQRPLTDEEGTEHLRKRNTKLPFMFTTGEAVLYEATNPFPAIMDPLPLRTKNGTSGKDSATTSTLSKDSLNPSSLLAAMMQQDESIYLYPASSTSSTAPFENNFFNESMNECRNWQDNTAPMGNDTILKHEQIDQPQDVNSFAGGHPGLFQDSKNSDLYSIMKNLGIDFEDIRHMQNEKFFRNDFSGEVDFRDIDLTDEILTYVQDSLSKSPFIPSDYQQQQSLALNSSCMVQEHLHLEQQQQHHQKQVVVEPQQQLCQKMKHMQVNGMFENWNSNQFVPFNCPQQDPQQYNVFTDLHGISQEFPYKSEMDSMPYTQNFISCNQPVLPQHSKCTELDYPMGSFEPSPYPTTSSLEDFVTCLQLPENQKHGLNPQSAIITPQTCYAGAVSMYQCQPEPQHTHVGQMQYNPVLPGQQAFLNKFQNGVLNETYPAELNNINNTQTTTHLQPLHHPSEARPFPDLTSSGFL
# How it was run: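 Cell line HG2L7.5c1 (human hepatoma, 20× DRE-luc). Plated, 5 h 37C, compound/DMSO added, 24 h 37C. CellTiter-Fluor 30 min 37C → fluorescence; then ONE-Glo 30 min RT → luminescence.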
# [3] = target: Peroxisome proliferator-activated receptor gamma (Homo sapiens) (UniProt P37231); test: qHTS assay to identify small molecule antagonists of the peroxisome proliferator-activated receptor gamma (PPARg) signaling pathway (AID 743191; calls by dose curve; also: series mostly up to about 63 µM; nearly all actives have a fitted effect of over 30% in size)
# Sequence of Peroxisome proliferator-activated receptor gamma (Homo sapiens) (P37231 whole entry, looked up): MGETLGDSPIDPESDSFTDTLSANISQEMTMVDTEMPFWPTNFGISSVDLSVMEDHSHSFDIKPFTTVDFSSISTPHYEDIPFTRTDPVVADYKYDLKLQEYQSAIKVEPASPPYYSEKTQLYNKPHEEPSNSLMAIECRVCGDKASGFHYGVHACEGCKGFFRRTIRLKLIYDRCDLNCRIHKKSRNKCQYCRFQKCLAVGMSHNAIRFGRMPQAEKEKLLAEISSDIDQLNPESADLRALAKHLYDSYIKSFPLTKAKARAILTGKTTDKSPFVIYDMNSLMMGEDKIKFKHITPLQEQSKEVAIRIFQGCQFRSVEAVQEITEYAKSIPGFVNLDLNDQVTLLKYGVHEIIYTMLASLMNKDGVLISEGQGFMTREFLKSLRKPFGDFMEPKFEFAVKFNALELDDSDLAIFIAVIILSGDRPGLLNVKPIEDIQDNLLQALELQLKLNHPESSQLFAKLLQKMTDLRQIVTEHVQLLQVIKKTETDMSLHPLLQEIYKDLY
# How it was run: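 Beta-lactamase reporter under UAS control in HEK293H PPARg-bla cells; compound treatment 17 h at 37C. Read-out: fluorescence intensity after 1 h room-temperature incubation with LiveBLAzer B/G FRET substrate.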
# [4] = qHTS assay to identify small molecule antagonists of the peroxisome proliferator-activated receptor gamma (PPARg) signaling pathway - cell viability counter screen (AID 743194); also: nearly all actives have a fitted effect of over 55% in size
# How it was run: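 Viability was measured as CellTiter-Glo luminescence in GeneBLAzer PPARg UAS-bla HEK293H cells. These cells had been exposed 17 h at 37 C to compounds together with rosiglitazone at 50 nM final, with the beta-lactamase readout taken in the same wells.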
# [5] = qHTS assay for small molecule agonists of the antioxidant response element (ARE) signaling pathway - cell viability counter screen (AID 743203; calls by dose curve; also: nearly all actives have a fitted effect of over 55% in size)
# How it was run: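 Following 16 hrs of compound treatment at 37C, HepG2 cells with an ARE-controlled beta-lactamase gene were lysed with CellTiter-Glo. Luminescence was read after 30 min at room temperature.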
# [6] = qHTS assay for small molecule activators of the heat shock response signaling pathway - cell viability counter screen (AID 743209); also: nearly all actives have a fitted effect of over 50% in size; also: potency is read from the fitted curve at half-maximal effect
# How it was run: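 Readout: CellTiter-Glo luminescence, 30 min at room temperature. System: HSE-bla HeLa cells, 1500/well, plated overnight. Treatment: compounds in DMSO, 5 h at 37 C.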
# [7] = qHTS assay for small molecule activators of the heat shock response signaling pathway (AID 743210; active = well fitted activation curve with a large enough effect in the signal ratio in the repeat runs, with a control signal flat, not every such curve was filed as active; the % refers to the signal ratio; also: potency is read from the fitted curve at half-maximal effect;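 as to activation: HeLa cells with beta-lactamase reporter driven by heat shock elements; series mostly up to about 63 µM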)
# How it was run: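 In HSE-bla HeLa cells, 5 h compound incubation (37 C) precedes addition of LiveBLAzer B/G substrate; after 2.5 h at room temperature, fluorescence intensity indicates reporter induction.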
# [8] = qHTS assay to identify small molecule agonists of the peroxisome proliferator-activated receptor delta (PPARd) signaling pathway - cell viability counter screen (AID 743211); also: nearly all actives have a fitted effect of over 55% in size
# How it was run: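 HEK293H PPARd-bla, 3000 cells/well; 5 h preincubation 37C/5% CO2; cpd in DMSO, 17 h 37C; B/G FRET substrate 2 h RT; CellTiter-Glo 30 min RT, luminescence.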
# [9] = target: Peroxisome proliferator-activated receptor delta (Homo sapiens) (UniProt Q03181); test: qHTS assay to identify small molecule agonists of the peroxisome proliferator-activated receptor delta (PPARd) signaling pathway (AID 743212; calls by dose curve)
# Sequence of Peroxisome proliferator-activated receptor delta (Homo sapiens) (Q03181 whole entry, looked up): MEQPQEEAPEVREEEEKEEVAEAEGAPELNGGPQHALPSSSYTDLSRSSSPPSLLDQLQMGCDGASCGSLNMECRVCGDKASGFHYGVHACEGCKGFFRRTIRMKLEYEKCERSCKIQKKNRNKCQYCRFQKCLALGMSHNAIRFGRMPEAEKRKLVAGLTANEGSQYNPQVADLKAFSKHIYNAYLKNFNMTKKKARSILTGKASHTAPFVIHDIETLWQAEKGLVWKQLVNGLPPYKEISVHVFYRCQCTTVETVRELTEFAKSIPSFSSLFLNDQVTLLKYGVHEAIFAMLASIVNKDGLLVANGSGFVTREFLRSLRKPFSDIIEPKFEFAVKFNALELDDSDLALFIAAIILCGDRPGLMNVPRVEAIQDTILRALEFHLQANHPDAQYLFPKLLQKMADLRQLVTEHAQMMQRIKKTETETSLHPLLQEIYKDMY
# How it was run: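 HEK293H UAS-bla reporter cells, human PPARd system; compounds delivered in DMSO after 5 h plating, then at 37 C. Beta-lactamase FRET read, 2 h RT substrate step.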
# [10] = qHTS assay to identify small molecule antagonists of the peroxisome proliferator-activated receptor delta (PPARd) signaling pathway - cell viability counter screen (AID 743213); also: nearly all actives have a fitted effect of over 50% in size
# How it was run: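 PPARd-bla HEK293H cells were treated with compounds plus agonist L165041 (300 nM final) for 17 h at 37 C. Viability was then read in the same wells by CellTiter-Glo luminescence after 30 min at room temperature.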
# [11] = target: Peroxisome proliferator-activated receptor delta (Homo sapiens) (UniProt Q03181); test: qHTS assay to identify small molecule antagonists of the peroxisome proliferator-activated receptor delta (PPARd) signaling pathway (AID 743215; active = well fitted inhibition curve with a large enough effect in the signal ratio in the repeat runs, not every such curve was filed as active; the % refers to the signal ratio;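 also: cells stimulated with agonist L165041 at 300 nM final during compound exposure; series mostly up to about 62 µM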)
# How it was run: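 HEK293H UAS-bla, PPARd; agonist L165041 300 nM final with cpd in DMSO; 37 C 17 h; FRET substrate, RT 2 h; fluorescence intensity.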
# [12] = qHTS assay to identify small molecule agonists of the farnesoid-X-receptor (FXR) signaling pathway - cell viability counter screen (AID 743218); also: nearly all actives have a fitted effect of over 45% in size
# How it was run: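 Parallel cytotoxicity test: compound-treated (16 h, 37 C) HEK 293T FXR-bla reporter cells were lysed with CellTiter-Glo and luminescence recorded.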
# [13] = target: Vitamin D3 receptor (Homo sapiens) (UniProt P11473); test: qHTS assay to identify small molecule agonists of the vitamin D receptor (VDR) signaling pathway (AID 743222; calls by dose curve)
# Sequence of Vitamin D3 receptor (Homo sapiens) (P11473 whole entry, looked up): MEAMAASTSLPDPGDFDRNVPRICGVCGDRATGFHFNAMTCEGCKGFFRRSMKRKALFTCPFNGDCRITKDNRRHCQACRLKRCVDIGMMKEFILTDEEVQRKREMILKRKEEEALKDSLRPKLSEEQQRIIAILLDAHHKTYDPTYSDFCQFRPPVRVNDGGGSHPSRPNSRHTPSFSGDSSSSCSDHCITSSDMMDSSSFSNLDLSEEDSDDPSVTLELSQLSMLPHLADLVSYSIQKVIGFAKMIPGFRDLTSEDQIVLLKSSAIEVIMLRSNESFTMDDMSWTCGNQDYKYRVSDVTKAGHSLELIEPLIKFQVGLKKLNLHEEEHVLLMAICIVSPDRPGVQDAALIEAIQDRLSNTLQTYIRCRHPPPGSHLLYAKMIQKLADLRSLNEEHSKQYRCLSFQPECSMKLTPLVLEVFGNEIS
# How it was run: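 In VDR-bla cells, compound-induced beta-lactamase expression is quantified by FRET substrate fluorescence. Treatment lasts 16 h at 37C; substrate develops 2 h at room temperature.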
# [14] = target: Vitamin D3 receptor (Homo sapiens) (UniProt P11473); test: qHTS assay to identify small molecule antagonists of the vitamin D receptor (VDR) signaling pathway (AID 743223; active = well fitted inhibition curve with a large enough effect in the signal ratio in the repeat runs, not every such curve was filed as active; the % refers to the signal ratio)
# How it was run: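 Antagonist mode uses 1alpha,25-dihydroxyvitamin D3 at 3 nM final as stimulus. VDR-bla cells receive compounds in DMSO, incubate 16 h at 37C, then a beta-lactamase FRET substrate for 2 h at room temperature before fluorescence measurement.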
# [15] = qHTS assay to identify small molecule that activate the aryl hydrocarbon receptor (AhR) signaling pathway - cell viability counter screen (AID 743086); also: nearly all actives have a fitted effect of over 45% in size; also: potency is read from the fitted curve at half-maximal effect
# How it was run: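 Cytotoxicity counter screen: CellTiter-Fluor signal (30 min, 37 C) in 4000 HepG2 cells/well carrying the DRE-luciferase reporter, following 24 h compound exposure at 37 C.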
# [16] = target: Peroxisome proliferator-activated receptor gamma (Homo sapiens) (UniProt P37231); test: qHTS assay to identify small molecule agonists of the peroxisome proliferator-activated receptor gamma (PPARg) signaling pathway (AID 743094; active = well fitted activation curve with a large enough effect in the signal ratio in the repeat runs, not every such curve was filed as active; the % refers to the signal ratio)
# How it was run: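 Compounds dissolved in DMSO were added to PPARg UAS-bla HEK293H cells for 17 h at 37C, and reporter expression was quantified by fluorescence intensity after 1 h with LiveBLAzer B/G FRET substrate.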
# [17] = qHTS assay to identify small molecule antagonists of the farnesoid-X-receptor (FXR) signaling pathway - cell viability counter screen (AID 743221; active = well fitted cell-killing curve with a large enough effect in the repeat runs, not every such curve was filed as active; also: nearly all actives have a fitted effect of over 50% in size)
# How it was run: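 Luminescence from CellTiter-Glo measures cytotoxicity in GeneBLAzer FXR-UAS-bla HEK 293T cells. Cells were exposed to compounds with 50 uM chenodeoxycholic acid (final) for 16 h at 37 C, in wells also used for the reporter readout.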
# [18] = qHTS assay for small molecule agonists of the antioxidant response element (ARE) signaling pathway (AID 743202; active = well fitted activation curve with a large enough effect in the signal ratio in the repeat runs, not every such curve was filed as active; the % refers to the signal ratio; also: potency is read from the fitted curve at half-maximal effect)
# How it was run: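 An ARE-responsive beta-lactamase gene stably integrated in HepG2 cells serves as reporter. After 5 h plating and 16 h compound incubation at 37 C, fluorescence of the B/G FRET substrate was measured.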
# [19] = target: Bile acid receptor (Homo sapiens) (UniProt Q96RI1); test: qHTS assay to identify small molecule agonists of the farnesoid-X-receptor (FXR) signaling pathway (AID 743220; active = well fitted activation curve with a large enough effect in the signal ratio in the repeat runs, not every such curve was filed as active; the % refers to the signal ratio)
# Sequence of Bile acid receptor (Homo sapiens) (Q96RI1 whole entry, looked up): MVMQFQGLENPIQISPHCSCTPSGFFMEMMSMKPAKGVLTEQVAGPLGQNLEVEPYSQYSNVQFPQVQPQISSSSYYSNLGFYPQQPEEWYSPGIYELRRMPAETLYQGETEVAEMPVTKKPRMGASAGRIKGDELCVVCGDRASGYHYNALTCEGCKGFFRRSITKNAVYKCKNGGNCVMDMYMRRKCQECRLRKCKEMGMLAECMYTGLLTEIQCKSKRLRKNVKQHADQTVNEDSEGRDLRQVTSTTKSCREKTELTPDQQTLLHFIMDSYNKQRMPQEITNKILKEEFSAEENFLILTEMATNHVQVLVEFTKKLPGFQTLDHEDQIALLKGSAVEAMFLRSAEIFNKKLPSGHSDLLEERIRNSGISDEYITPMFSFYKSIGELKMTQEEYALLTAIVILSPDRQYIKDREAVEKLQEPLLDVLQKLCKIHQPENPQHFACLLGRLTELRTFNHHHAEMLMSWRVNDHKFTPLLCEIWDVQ
# How it was run: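 Beta-lactamase reporter under UAS control in GeneBLAzer FXR HEK 293T cells (5000/well) measured with LiveBLAzer FRET substrate after 2 h at room temperature. Compound exposure lasted 16 h at 37C.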
# [20] = target: Bile acid receptor (Homo sapiens) (UniProt Q96RI1); test: qHTS assay to identify small molecule antagonists of the farnesoid-X-receptor (FXR) signaling pathway (AID 743217; active = well fitted inhibition curve with a large enough effect in the signal ratio in the repeat runs, not every such curve was filed as active; the % refers to the signal ratio)
# How it was run: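 GeneBLAzer FXR-UAS-bla HEK 293T, CDCA-stimulated (50 uM final). Compound treatment 16 h, 37 °C. Detection: beta-lactamase cleavage of B/G FRET substrate, fluorescence.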
Structure (SMILES),Potency [1],Potency [2],Potency [3],Potency [4],Potency [5],Potency [6],Potency [7],Potency [8],Potency [9],Potency [10],Potency [11],Potency [12],outcome [13],outcome [14],Potency [15],Potency [16],Potency [17],Potency [18],Potency [19],Potency [20]
CC1(C)C(=O)N(Br)C(=O)N1Cl,inactive,inactive,inactive,inactive,inactive,inactive,inactive,inactive,inactive,inactive,inactive,inactive,inactive,inactive,,,,,,
COc1ccc(CCC(=O)c2c(O)cc(O[C@@H]3O[C@H](CO)[C@@H](O)[C@H](O)[C@H]3O[C@@H]3O[C@@H](C)[C@H](O)[C@@H](O)[C@H]3O)cc2O)cc1O,inactive,,inactive,inactive,inactive,inactive,inactive,inactive,,inactive,,inactive,inactive,inactive,inactive,inactive,inactive,,,
CCCCCCCC/C=C\CCCCCCCC(=O)OC(CO)CO,inactive,inactive,,inactive,inactive,43.6 µM (active),,,,inactive,,inactive,,,,inactive,inactive,,,
CCCCCCCCCCCC(=O)[O][Sn]([CH2]CCC)([CH2]CCC)[O]C(=O)CCCCCCCCCCC,inactive,inactive,,,,,,,inactive,,,,,,,inactive,,2.11 µM (active),,
O=Cc1c(Cl)cccc1Cl,inactive,,inactive,,inactive,inactive,inactive,inactive,inactive,inactive,inactive,inactive,inactive,inactive,inactive,inactive,,,,
Cc1cc(S(=O)(=O)O)ccc1N=Nc1c(O)ccc2ccccc12,27.3 µM (active),,inactive,inactive,inactive,inactive,inactive,inactive,,inactive,,inactive,,inactive,24.3 µM (active),inactive,inactive,inactive,inactive,
NC(=O)Cn1c(=O)cc(CCN2CCN(c3nccc4sccc34)CC2)c2ccc(F)cc21,inactive,inactive,,inactive,,inactive,inactive,inactive,,inactive,inactive,,,inactive,,inactive,,,inactive,
CC1CC(O)CC(C)(C)C1 (stereo unspecified),inactive,,inactive,inactive,inactive,inactive,,inactive,inactive,inactive,inactive,,inactive,inactive,inactive,inactive,inactive,,,inactive
CC[C@H](NC(=O)c1cc(F)ccc1NS(=O)(=O)c1cccc2cccnc12)c1ccccc1,inactive,inactive,,inactive,inactive,inactive,inactive,inactive,inactive,,,inactive,,inactive,,,inactive,,inactive,
Oc1cc(O)c(Cl)cc1Cl,inactive,,inactive,inactive,inactive,inactive,50.2 µM (active),,inactive,inactive,inactive,inactive,inactive,inactive,inactive,inactive,inactive,,inactive,inactive
